In PubChem BioAssay (EPA / NIEHS):
Calls of active or inactive are those of the source. The calls were made as follows: active = hit-call score of the fitted dose curve at least 0.9, where 1 is the maximum; inactive = score below 0.9.

Columns and labels:
[1] = read-out: Collagen I, COL1A1 (gene 1277); assay: BSK_MyoF_CollagenI: BioMAP Diversity Plus: MyoF Assay for Collagen I Biomarker Activity (AID 2284238); details: primary human lung fibroblasts
Summary of the method: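 ELISA readout of Collagen I after 24 h chemical treatment of primary human lung fibroblast cultures; gain of signal scored relative to DMSO vehicle baseline.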

[2] = read-out: Collagen III, COL3A1 (gene 1281); assay: BSK_MyoF_CollagenIII: BioMAP Diversity Plus: MyoF Assay for Collagen III Biomarker Activity (AID 2284239); details: primary human lung fibroblasts
Summary of the method: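 Lung fibroblast culture; 24 h compound exposure; collagen III by ELISA; gain-of-signal fit vs DMSO baseline.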

[3] = read-out: Interleukin 17F (IL17F), IL17F (gene 112744); assay: BSK_BT_xIL17F: BioMAP Diversity Plus: BT Assay for Interleukin 17F (IL17F) Biomarker Activity (AID 2284243); details: primary human B cells with PBMC
Summary of the method: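 Secreted IL-17F, read on LumineX xMAP beads, was taken as the endpoint. Cultures combined human B cells and peripheral blood mononuclear cells, sampled 24 hours after dosing, with DMSO serving as negative control.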

[4] = read-out: Actin alpha 1 (ACTA1), ACTA1 (gene 58); assay: BSK_MyoF_ACTA1: BioMAP Diversity Plus: MyoF Assay for Actin alpha 1 (ACTA1) Biomarker Activity (AID 2284244); details: primary human lung fibroblasts
Summary of the method: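 MyoF fibroblast system (human lung); a-SMA quantified via ELISA at 24 h; DMSO-normalised, gain-of-signal endpoint.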

[5] = read-out: Interleukin 2 (IL2), IL2 (gene 3558); assay: BSK_BT_xIL2: BioMAP Diversity Plus: BT Assay for Interleukin 2 (IL2) Biomarker Activity (AID 2284245); details: primary human B cells with PBMC
Summary of the method: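 Co-cultures of primary human B cells and PBMC are treated with chemical and sampled at 24 h. IL-2 secretion is quantified by Luminex xMAP, with DMSO-treated wells as baseline.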

[6] = read-out: Basic fibroblast growth factor (bFGF), FGF2 (gene 2247); assay: BSK_MyoF_bFGF: BioMAP Diversity Plus: MyoF Assay for Basic fibroblast growth factor (bFGF) Biomarker Activity (AID 2284246); details: primary human lung fibroblasts
Summary of the method: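 Fibroblasts from human lung, 24 h dosing. bFGF by ELISA; gain of signal over DMSO.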

[7] = read-out: Collagen IV, COL4A1 (gene 1282); assay: BSK_MyoF_CollagenIV: BioMAP Diversity Plus: MyoF Assay for Collagen IV Biomarker Activity (AID 2284247); details: primary human lung fibroblasts
Summary of the method: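 Lung fibroblasts (human primary) treated with chemicals were assayed after 24 h for Collagen IV using an ELISA, with DMSO serving as negative control and baseline for a positive-direction fit.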

[8] = read-out: Plasminogen activator inhibitor-1 (PAI1), SERPINE1 (gene 5054); assay: BSK_MyoF_PAI1: BioMAP Diversity Plus: MyoF Assay for Plasminogen activator inhibitor-1 (PAI1) Biomarker Activity (AID 2284256); details: primary human lung fibroblasts
Summary of the method: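 MyoF lung fibroblasts, human primary; compound 24 h; PAI-1 ELISA; positive-direction fit vs DMSO baseline; parallel SRB total-protein staining for cytotoxicity.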

[9] = read-out: Interleukin-8 (IL8), CXCL8 (gene 3576); assay: BSK_MyoF_IL8: BioMAP Diversity Plus: MyoF Assay for Interleukin-8 (IL8) Biomarker Activity (AID 2284261); details: primary human lung fibroblasts
Summary of the method: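 Lung fibroblasts (human primary) → chemical exposure → 24 h → IL-8 measured by ELISA. Signal increase scored versus DMSO control.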

[10] = read-out: Decorin, DCN (gene 1634); assay: BSK_MyoF_Decorin: BioMAP Diversity Plus: MyoF Assay for Decorin Biomarker Activity (AID 2284265); details: primary human lung fibroblasts
Summary of the method: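 ELISA readout of decorin, 24 h post-dosing; primary human lung fibroblast (MyoF) culture; gain-of-signal fit vs DMSO baseline.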

[11] = BSK_MyoF_SRB: Viability Assessment in the BioMAP Diversity Plus: MyoF Assay (AID 2284267); details: primary human lung fibroblasts;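 also: total protein by SRB absorbance in parallel cultures as cytotoxicity measure; cells assessed 24 h after compound addition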
Summary of the method: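 In this viability endpoint, fibroblasts from human lung are treated for 24 h, TCA-fixed, SRB-stained (0.1%) and read at 560 nm. Gain of signal relative to DMSO defines activity.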

[12] = read-out: TIMP metallopeptidase inhibitor 1 (TIMP1), TIMP1 (gene 7076); assay: BSK_MyoF_TIMP1: BioMAP Diversity Plus: MyoF Assay for TIMP metallopeptidase inhibitor 1 (TIMP1) Biomarker Activity (AID 2284269); details: primary human lung fibroblasts
Summary of the method: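 ELISA quantified TIMP-1 levels after 24 h dosing of primary human lung fibroblasts, with DMSO as baseline. Parallel SRB total protein staining (0.1% SRB after TCA fixation, 560 nm) flagged overt cytotoxicity.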

[13] = CCTE_Mundy_HCI_Cortical_NOG_BPCount: CCTE's Neurite Outgrowth Assay in rat cortical cells for Branch Point Count, Mundy Lab (AID 2284237)
Summary of the method: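 Measured 50.33 h after dosing, this morphology endpoint uses rat primary cortical cultures labelled for betaIII-tubulin. Branch points are quantified by high-content imaging, with DMSO as negative control and baseline.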

[14] = CCTE_Mundy_HCI_hNP1_Casp3_7: CCTE's Caspase-Glo 3/7 Assay in human neuroprogenitor cells for Apoptosis, Mundy Lab (AID 2284240)
Summary of the method: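 Luminescent caspase-3/7 readout, 26.5 h post-dose, in human neural progenitor cells from WA09 embryonic stem cells. Cells grew 40–44 h at 37 °C, 5% CO2 before chemical addition. Activity analysed as signal increase over DMSO baseline.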

Measured: AC50

Cc1ccc(Nc2ccc(O)c3c2C(=O)c2ccccc2C3=O)cc1
inactive: [1] | [2] | [3] | [4] | [5] | [6] | [7] | [8] | [9] | [10] | [11] | [12]

CN(C)C(=N)N=C(N)N
inactive: [13] | [14]

CC(C)(COC(=O)c1ccccc1)COC(=O)c1ccccc1
inactive: [1] | [2] | [3] | [4] | [5] | [6] | [7] | [8] | [9] | [10] | [11] | [12]

Cc1ccc2n[nH]nc2c1
inactive: [1] | [2] | [3] | [4] | [5] | [6] | [7] | [8] | [9] | [10] | [11] | [12]

CCCCCCCCC=O
inactive: [1] | [2] | [3] | [4] | [5] | [6] | [7] | [8] | [9] | [10] | [11] | [12]

O=C(O)c1cn(-c2ccc(F)cc2)c2cc(N3CCNCC3)c(F)cc2c1=O
inactive: [1] | [2] | [3] | [4] | [5] | [6] | [7] | [8] | [9] | [10] | [11] | [12]

CN(CCOc1ccc(CC2SC(=O)NC2=O)cc1)c1ccccn1 (stereo not drawn)
active: [1] 0.016 µM | [7] 0.111 µM | [8] 0.0541 µM
inactive: [2] | [3] | [4] | [5] | [6] | [9] | [10] | [11] | [12]

CCCCC/C=C/C=C/C=O
active: [1] 32.4 µM | [2] 32.2 µM | [3] 30.7 µM | [4] 31.6 µM | [5] 31.4 µM | [6] 36.8 µM | [7] 10.5 µM | [8] 29.4 µM | [10] 20 µM | [11] 32 µM | [12] 34.2 µM
inactive: [9]

CCCCCCCCCC=O
inactive: [1] | [2] | [3] | [4] | [5] | [6] | [9] | [10] | [11] | [12]
active: [7] 7.8 µM | [8] 0.016 µM

CCCCC(CC)COC(=O)/C=C\C(=O)OCC(CC)CCCC (stereo not drawn)
active: [5] 20 µM
inactive: [1] | [2] | [3] | [4] | [6] | [7] | [8] | [9] | [10] | [11] | [12]

CC(=O)Nc1ccccc1O
active: [2] 0.016 µM
inactive: [1] | [3] | [4] | [5] | [6] | [7] | [8] | [9] | [10] | [11] | [12]

CCCCC(CC)COCCC#N (stereo not drawn)
inactive: [1] | [2] | [3] | [4] | [5] | [6] | [7] | [8] | [9] | [10] | [11] | [12]

c1ccc2sc(SN(C3CCCCC3)C3CCCCC3)nc2c1
inactive: [1] | [2] | [3] | [5] | [6] | [7] | [8] | [9] | [10] | [11] | [12]
active: [4] 5.57 µM

BrC1CCC(Br)C(Br)CCC(Br)C(Br)CCC1Br (stereo not drawn)
inactive: [1] | [2] | [4] | [6] | [7] | [8] | [9] | [10] | [11] | [12]
active: [3] 25 µM | [5] 25.2 µM

C=C[Si](OCC)(OCC)OCC
inactive: [1] | [2] | [3] | [4] | [5] | [6] | [7] | [8] | [9] | [10] | [11] | [12]

CC1COc2ccccc2N1C(=O)C(Cl)Cl (stereo not drawn)
inactive: [3] | [5] | [6] | [10]
active: [1] 14.4 µM | [2] 29.6 µM | [4] 20 µM | [7] 2.33 µM | [8] 5.3 µM | [9] 16.1 µM | [11] 20 µM | [12] 4.69 µM

COC(=O)c1ccc(C)cc1
inactive: [1] | [2] | [3] | [4] | [5] | [6] | [7] | [8] | [9] | [10] | [11] | [12]

O=C1CCCCCCCCCCCCCCO1
inactive: [6] | [7] | [8] | [9] | [10] | [11] | [12]
active: [1] 8.87 µM | [2] 20 µM | [3] 31.2 µM | [4] 13.9 µM | [5] 32.9 µM

CCn1c2ccccc2c2cc(N)ccc21
inactive: [1] | [2] | [3] | [4] | [5] | [6] | [7] | [8] | [9] | [10] | [11] | [12]

N#Cc1ccc(CC(=NNC(=O)Nc2ccc(OC(F)(F)F)cc2)c2cccc(C(F)(F)F)c2)cc1
inactive: [13] | [1] | [2] | [14] | [3] | [4] | [5] | [6] | [7] | [8] | [9] | [10] | [11] | [12]

CC(=O)/C=C/C1=C(C)CCCC1(C)C
inactive: [1] | [2] | [3] | [4] | [5] | [6] | [7] | [8] | [9] | [10] | [11] | [12]

CNC[C@H](O)c1cccc(O)c1
active: [2] 0.016 µM
inactive: [1] | [3] | [4] | [5] | [6] | [7] | [8] | [9] | [10] | [11] | [12]

CCCCCCCCCCCCCCCCCC(=O)OCC(CC)CCCC (stereo not drawn)
inactive: [1] | [2] | [3] | [4] | [5] | [6] | [7] | [8] | [9] | [10] | [11] | [12]
